From article PMC4081100, “A DNA-binding-site landscape and regulatory network analysis for NAC transcription factors in Arabidopsis thaliana”

Legend:
Assay in all cases: universal protein binding microarray (PBM); transcription factors of Arabidopsis thaliana; high values mean tight binding
Details in all cases: protein: recombinant; tags: GST; chain copies: 2; dsDNA, one strand shown
GST-ANAC092(1-176) = biological target: T1, GST-ANAC092(1-176) (Arabidopsis thaliana, UniProt Q9FKA0 1-176)
T1 sequence: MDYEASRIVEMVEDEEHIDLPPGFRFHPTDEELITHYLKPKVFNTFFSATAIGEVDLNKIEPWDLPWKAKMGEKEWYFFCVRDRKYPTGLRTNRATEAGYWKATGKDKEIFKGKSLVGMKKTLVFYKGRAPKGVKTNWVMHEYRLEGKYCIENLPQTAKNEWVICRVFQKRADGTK
In short: (§1)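 Protein amounts were determined by A280 or anti-GST western blot after glutathione–Sepharose 4B purification of GST-tagged proteins induced in cells, with zinc acetate included for zinc-finger proteins. Duplicate runs at 200 to 500 nM final were done on custom all-10-mer Agilent 4 × 180K arrays made double-stranded by primer extension. The normalised enrichment score (E-score) over gapped and ungapped 8-mers is the measure of binding.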

GST-NTL6(1-168) = GST-NTL6(1-168) (Arabidopsis thaliana, UniProt Q9SCK6 1-168)
In short: as §1

GST-ANAC019 NAC domain = biological target: T2, GST-ANAC019 NAC domain (Arabidopsis thaliana, UniProt Q9C932 14-162)
T2 sequence: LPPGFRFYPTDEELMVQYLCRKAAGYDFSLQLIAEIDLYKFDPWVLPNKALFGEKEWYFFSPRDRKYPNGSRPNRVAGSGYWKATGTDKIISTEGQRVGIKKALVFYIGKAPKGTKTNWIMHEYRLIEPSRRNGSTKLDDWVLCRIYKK
In short: as §1

GST-ANAC055(1-171) = biological target: T3, GST-ANAC055(1-171) (Arabidopsis thaliana, UniProt Q9LDY8 1-171)
T3 sequence: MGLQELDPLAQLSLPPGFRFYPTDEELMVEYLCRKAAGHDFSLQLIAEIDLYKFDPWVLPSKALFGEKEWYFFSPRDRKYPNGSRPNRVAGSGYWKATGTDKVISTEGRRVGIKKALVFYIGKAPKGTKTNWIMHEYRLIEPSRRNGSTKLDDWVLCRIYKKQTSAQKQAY
In short: as §1

GST-ATAF1 NAC domain = biological target: T4, GST-ATAF1 NAC domain (Arabidopsis thaliana, UniProt Q39013 7-158)
T4 sequence: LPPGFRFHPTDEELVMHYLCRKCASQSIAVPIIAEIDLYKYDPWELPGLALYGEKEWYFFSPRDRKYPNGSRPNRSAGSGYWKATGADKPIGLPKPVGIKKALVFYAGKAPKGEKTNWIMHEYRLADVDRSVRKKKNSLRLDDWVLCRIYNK
In short: as §1

[1] = biological target: T5, GST-ANAC092(1-285) full length (Arabidopsis thaliana, UniProt Q9FKA0 1-285)
T5 sequence: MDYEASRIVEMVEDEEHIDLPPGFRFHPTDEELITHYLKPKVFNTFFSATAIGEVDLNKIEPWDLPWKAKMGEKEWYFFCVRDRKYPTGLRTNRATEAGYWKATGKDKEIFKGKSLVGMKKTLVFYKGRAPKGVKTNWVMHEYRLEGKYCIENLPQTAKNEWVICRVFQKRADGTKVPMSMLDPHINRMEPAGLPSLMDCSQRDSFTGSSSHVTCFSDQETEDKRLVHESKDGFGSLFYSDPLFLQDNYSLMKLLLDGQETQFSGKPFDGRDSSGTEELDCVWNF
In short: as §1

GST-NAP(1-166) = biological target: T6, GST-NAP(1-166) (Arabidopsis thaliana, UniProt O49255 1-166)
T6 sequence: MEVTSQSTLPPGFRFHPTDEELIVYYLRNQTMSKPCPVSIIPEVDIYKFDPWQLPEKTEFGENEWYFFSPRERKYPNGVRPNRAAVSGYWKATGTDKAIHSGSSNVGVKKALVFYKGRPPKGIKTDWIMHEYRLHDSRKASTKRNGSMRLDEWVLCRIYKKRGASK
In short: as §1

GST-NST2(1-184) = biological target: T7, GST-NST2(1-184) (Arabidopsis thaliana, UniProt Q9M274 1-184)
T7 sequence: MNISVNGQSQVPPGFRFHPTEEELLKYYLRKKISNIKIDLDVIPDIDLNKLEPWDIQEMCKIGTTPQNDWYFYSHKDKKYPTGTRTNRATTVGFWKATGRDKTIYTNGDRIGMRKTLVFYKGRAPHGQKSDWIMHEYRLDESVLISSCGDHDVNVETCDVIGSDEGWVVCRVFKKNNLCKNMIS
In short: as §1

GST-SND1(1-203) = biological target: T8, GST-SND1(1-203) (Arabidopsis thaliana, UniProt Q9LPI7 1-203)
T8 sequence: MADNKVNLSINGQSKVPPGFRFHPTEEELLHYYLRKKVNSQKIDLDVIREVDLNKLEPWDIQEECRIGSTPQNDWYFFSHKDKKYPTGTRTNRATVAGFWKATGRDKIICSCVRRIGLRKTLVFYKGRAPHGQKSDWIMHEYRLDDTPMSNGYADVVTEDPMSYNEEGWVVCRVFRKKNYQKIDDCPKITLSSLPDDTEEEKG
In short: as §1

GST-VND3 NAC domain = biological target: T9, GST-VND3 NAC domain (Arabidopsis thaliana, UniProt Q9FH59 12-162)
T9 sequence: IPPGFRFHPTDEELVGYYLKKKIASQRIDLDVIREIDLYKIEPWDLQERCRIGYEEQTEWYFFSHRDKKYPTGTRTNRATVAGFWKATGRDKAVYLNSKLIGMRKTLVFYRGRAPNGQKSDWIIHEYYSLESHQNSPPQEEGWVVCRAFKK
In short: as §1

GST-VND7 NAC domain = biological target: T10, GST-VND7 NAC domain (Arabidopsis thaliana, UniProt Q9C8W9 9-158)
T10 sequence: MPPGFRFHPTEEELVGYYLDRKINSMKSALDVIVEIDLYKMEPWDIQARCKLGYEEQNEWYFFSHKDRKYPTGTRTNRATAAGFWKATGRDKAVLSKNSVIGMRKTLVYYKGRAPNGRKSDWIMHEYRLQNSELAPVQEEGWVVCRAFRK
In short: as §1

GST-NTL8 NAC domain = biological target: T11, GST-NTL8 NAC domain (Arabidopsis thaliana, UniProt Q9XIN7 14-156)
T11 sequence: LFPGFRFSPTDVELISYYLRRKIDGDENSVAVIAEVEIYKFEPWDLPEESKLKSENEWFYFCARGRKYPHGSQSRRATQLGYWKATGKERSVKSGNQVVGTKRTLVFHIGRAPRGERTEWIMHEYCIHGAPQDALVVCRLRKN
In short: as §1

Chain of GST-NTL6(1-168) (Q9SCK6 1-168): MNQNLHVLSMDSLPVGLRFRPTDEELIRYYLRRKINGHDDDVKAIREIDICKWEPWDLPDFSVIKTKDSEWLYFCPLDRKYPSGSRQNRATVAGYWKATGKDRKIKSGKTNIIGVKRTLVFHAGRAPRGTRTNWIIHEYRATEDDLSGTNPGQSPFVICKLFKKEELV

Row | Sequence | binding signal (GST-ANAC092(1-176)) [E-score] | binding signal (GST-NTL6(1-168)) [E-score] | binding signal (GST-ANAC019 NAC domain) [E-score] | binding signal (GST-ANAC055(1-171)) [E-score] | binding signal (GST-ATAF1 NAC domain) [E-score] | binding signal [1] [E-score] | binding signal (GST-NAP(1-166)) [E-score] | binding signal (GST-NST2(1-184)) [E-score] | binding signal (GST-SND1(1-203)) [E-score] | binding signal (GST-VND3 NAC domain) [E-score] | binding signal (GST-VND7 NAC domain) [E-score] | binding signal (GST-NTL8 NAC domain) [E-score]
1 | AATGCCGT | 0.335 | 0.0523 | 0.428 | 0.391 | 0.342 | 0.365 | 0.366 | 0.114 | 0.0974 | 0.407 | 0.4 | –
2 | AAACGTGT | 0.424 | 0.0946 | 0.269 | 0.33 | 0.339 | 0.435 | 0.249 | 0.275 | 0.214 | 0.328 | 0.306 | –
3 | GGAAGCAA | 0.318 | 0.36 | 0.117 | 0.136 | 0.137 | 0.405 | 0.0755 | 0.242 | 0.385 | 0.118 | 0.0735 | 0.269
4 | CAAGTAAC | 0.352 | 0.316 | 0.134 | 0.203 | 0.0948 | 0.408 | 0.0502 | 0.298 | 0.301 | 0.209 | 0.0947 | 0.185
5 | CACGTAAA | 0.425 | 0.0987 | 0.43 | 0.414 | 0.332 | 0.431 | 0.35 | 0.293 | 0.289 | 0.414 | 0.346 | –
6 | GCGTAATA | 0.318 | 0.0582 | 0.0565 | 0.189 | 0.0519 | 0.324 | 0.109 | 0.306 | 0.422 | 0.203 | 0.246 | –
7 | ACGTATCT | 0.189 | 0.0824 | 0.425 | 0.38 | 0.334 | 0.306 | 0.393 | 0.189 | 0.14 | 0.393 | 0.313 | –
8 | ACGTTTTC | 0.382 | 0.196 | 0.248 | 0.304 | 0.336 | 0.401 | 0.29 | 0.32 | 0.322 | 0.303 | 0.327 | 0.225
9 | GTTACTTA | 0.306 | 0.461 | 0.0988 | 0.117 | 0.256 | 0.374 | 0.113 | 0.25 | 0.41 | 0.263 | 0.248 | 0.286
10 | TAACGTGA | 0.42 | 0.0647 | 0.144 | 0.213 | 0.208 | 0.419 | 0.168 | 0.257 | 0.385 | 0.251 | 0.0561 | –
11 | ATTCCGTG | 0.408 | 0.129 | 0.438 | 0.448 | 0.3 | 0.401 | 0.329 | 0.251 | 0.135 | 0.386 | 0.41 | –
12 | CGTTTCCC | 0.244 | 0.14 | 0.176 | 0.176 | 0.108 | 0.274 | 0.28 | 0.0635 | 0.265 | 0.179 | 0.186 | 0.422
13 | AATACGCA | 0.411 | 0.109 | 0.196 | 0.293 | 0.142 | 0.431 | 0.221 | 0.206 | 0.356 | 0.314 | 0.259 | –
14 | GTGACGTA | 0.447 | 0.0989 | 0.375 | 0.36 | 0.39 | 0.452 | 0.417 | 0.311 | 0.467 | 0.365 | 0.413 | –
